Screening data: PubChem BioAssay, National Center for Advancing Translational Sciences (NCATS)
Mito fusion act: blocks mitochondrial division or promotes mitochondrial fusion. S. cerevisiae fusion-defective mutant growth rescue, CellTiterGlo 48 h. Potency, µM (top dose mostly 46.1 µM), usual class: activators. 320,000 compounds, 0.23% hits. AID 485298; further: nearly all actives have a fitted effect of over 45% in size
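Read-out: ATP-based luminescence (CellTiterGlo, 10 min ambient) reporting growth of fusion-defective ts yeast after 48 hours at 37C on glycerol/ethanol YPEG medium in the presence of compound.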
Gal4-VP16 FLuc: Gal4-VP16 reporter inhibition counter-screen; Drosophila S2 Gal4-VP16 UAS-luciferase, luminescence, 20 h; Potency, µM (highest dose often 53.6 µM), actives largely listed as inhibitors; 310,000 compounds, 3.5% hits;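 further: Gal4-VP16 expression switched on by copper sulfate through the metallothionein promoter; nearly all actives have a fitted effect of over 50% in size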
uPA surface inh: inhibitors of cell surface uPA generation | cell surface uPA generation assay, qHTS | Potency, µM (top dose mostly 38.3 µM), most hits filed as inhibitors | 330,000 compounds, 0.31% hits; active means well fitted inhibition curve with a large enough effect; inconclusive means small, poorly fitted or top-dose-only effect; inactive means no such curve, though single readings can be large or run the other way; tested in mouse RAW 264.7 cells; further: nearly all actives have a fitted effect of over 55% in size
Integrin act MD: activates integrin-mediated alleviation for muscular dystrophy. alpha7betagal myoblasts, beta-gal FDG fluorescence, 48 h. Potency, µM (doses to about 38.3 µM), most hits filed as activators. 350,000 compounds, 0.064% hits. AID 624291; further: nearly all actives have a fitted effect of over 60% in size
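alpha7betagal+/- myoblasts (passage 13, 250/well) treated 48 h at 37C with compounds at 1:260 dilution of DMSO stock. Lysed, then beta-galactosidase activity read as FDG fluorescence (ex 480/em 540) after 30 min, with pre-read for autofluorescence.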
RORgamma inh: ROR gamma (mouse) transcription inhibition; P51450; Drosophila S2 Gal4-RORgamma UAS-luciferase reporter, 20 h; Potency, µM (highest dose often 53.6 µM), hits mostly inhibitors; 310,000 compounds, 5.4% hits; further: nearly all actives have a fitted effect of over 60% in size
Target sequence (P51450 whole entry, looked up, the tested form may be a part): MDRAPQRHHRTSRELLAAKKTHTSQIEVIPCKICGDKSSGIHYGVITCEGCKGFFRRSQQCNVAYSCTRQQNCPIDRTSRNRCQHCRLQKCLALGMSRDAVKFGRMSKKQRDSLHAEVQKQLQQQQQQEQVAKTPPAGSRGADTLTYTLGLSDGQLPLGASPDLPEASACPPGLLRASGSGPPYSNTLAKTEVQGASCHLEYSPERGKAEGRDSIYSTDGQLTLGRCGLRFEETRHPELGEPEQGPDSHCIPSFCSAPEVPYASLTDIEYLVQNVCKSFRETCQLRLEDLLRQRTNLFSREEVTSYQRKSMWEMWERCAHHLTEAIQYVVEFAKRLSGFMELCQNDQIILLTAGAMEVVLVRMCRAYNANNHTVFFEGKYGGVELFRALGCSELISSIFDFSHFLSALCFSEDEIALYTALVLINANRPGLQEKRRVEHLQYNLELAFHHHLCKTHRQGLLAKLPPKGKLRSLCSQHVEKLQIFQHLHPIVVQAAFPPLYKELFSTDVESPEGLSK
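Read-out: Photinus luciferase luminescence; inhibitors lower reporter signal. Insect Schneider cells with Gal4-ROR gamma fusion under metallothionein promoter, UAS reporter; 700 uM final copper sulfate induction, 20 hr, ambient temperature.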
BCR signal inh: inhibitors of chronic active B-cell receptor signaling | Potency, µM (series often up to 46.1 µM), actives largely listed as inhibitors | ABC-DLBCL IkBa-CBG/CBR reporter, luminescence ratio, 4 h | AID 493014 | 340,000 compounds, 0.05% hits; active means well fitted inhibition curve with a large enough effect in the signal ratio, with a control signal flat, not every such curve was filed as active; inconclusive means small, poorly fitted or top-dose-only effect, or effect the other way, or a change in a side signal; the % refers to the signal ratio
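Compounds up to 46 uM were incubated four hours with TMD8 cells whose green CBG68 luciferase is fused to IkappaBalpha; red CBR luminescence normalised the signal, and concentration-effect curves were fitted to fusion, red and ratio data.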
Numbers stand for hits; – = inactive; ? = inconclusive; · = no result shown; ! = not active in a repeat; [ ] = dose if it differs, or a comment. Compounds with a hit are over-represented: about 5.5% of the library has one in this group of screens. Unless noted, the call rests on the fitted dose curve; in most records, active means well fitted curve in the direction sought with a large enough effect; inconclusive means small, poorly fitted or top-dose-only effect, or another doubt; inactive means no such curve, though single readings can be large; an effect the other way counts as inactive or inconclusive.

SMILES | Mito fusion act | Gal4-VP16 FLuc | uPA surface inh | Integrin act MD | RORgamma inh | BCR signal inh
Cc1ccc(Cl)cc1N1CCN(C(=O)C2CCN(c3nnc(-n4cccc4)s3)CC2)CC1 | – | 11µM | – | – | – | –
Cc1ccc(C(=O)NC(=S)NNC(=O)CC#N)cc1 | – | – | – | – | 10µM | ?
CC(=O)c1cccc(NC(=O)c2nc3ccccc3nc2N2CCCCC2)c1 | · | · | · | · | · | –
COc1cc(C=C(c2nc3ccccc3s2)c2nc3ccccc3s2)ccc1O | 15.8µM | – | – | – | –[10 µM] | ?
C=C(C)COc1ccc(-c2ncncc2-c2ccc(Br)cc2)c(O)c1 | – | – | – | – | – | ?
CC(=O)Oc1cc(OC(C)=O)c2c(c1)OC(c1ccc(OC(C)=O)c(OC(C)=O)c1)C(OC(C)=O)C2 (stereo unspecified) | · | 16µM! | · | · | – | ·
O=C(CSc1cccc[n+]1[O-])NC1CCCCC1 | · | · | – | – | · | –
O=C(N/N=C/c1cccs1)c1cc(-c2cccc3ccccc23)n[nH]1 | ? | 5µM | ? | – | 5µM | –
Cc1ccc(S(=O)(=O)CC(=O)Nc2nc3c(C)cc(C)cc3s2)cc1 | · | · | · | · | · | –
Cc1ccc(C(=O)Nc2nc(-c3ccccn3)cs2)o1 | – | ? | ? | – | 12.6µM | –
CCCCN(CC)CCNC(=O)Cn1cc2c(n1)-c1c(oc(C(=O)N3CCCC3)c1C)CC2 | – | ? | – | – | 16µM | ?
O=C(CSc1nnc(NC(=O)C2CC(=O)N(c3ccc(F)cc3)C2)s1)NCC1CCCO1 (stereo unspecified) | – | – | – | – | – | –
CN(C)NC(=S)Nc1ccc(Cl)cc1 | – | 2.2µM | – | – | ? | –
O=C(CC(=O)c1c(F)cccc1Cl)c1ccccc1O | – | 11µM | – | – | 20µM | –
CC/C(=N\NC(=S)Nc1ccc(OC)cc1)c1ccc(OC(F)F)cc1 | ? | ? | – | – | 13µM | –
COc1ccccc1N1CCN(C(=O)Cn2c(=O)n3nc(-c4cccc(C)c4)nc3c3ccccc32)CC1 | · | · | · | · | · | –
CCC(Sc1ncccc1C(=O)Oc1ccccc1Cl)C(=O)Nc1ccccc1OC (stereo unspecified) | · | · | · | · | · | –
Cc1ccc2ccc(C(Nc3cccc(C(F)(F)F)c3)c3cccnc3)c(O)c2n1 (stereo unspecified) | – | ? | ? | – | 7.08µM | ?
NCCCC[C@H](NC(=O)[C@H](CS)NC(=O)[C@@H](N)Cc1cnc[nH]1)C(=O)N[C@@H](Cc1ccccc1)C(=O)N[C@@H](Cc1c[nH]c2ccccc12)C(=O)N[C@@H](Cc1c[nH]c2ccccc12)C(=O)O | · | – | · | · | – | ·
Cc1cc(N/N=C/c2cccc(Br)c2)nc2ccccc12 | – | ? | – | – | 11µM | ?
COc1cc([N+](=O)[O-])c(OC)cc1SCc1n[nH]c(=S)n1-c1ccc(C)cc1 | – | – | – | – | 2.2µM | ?
CN(C(=O)c1cc2c(cc1Br)OCO2)c1cccc2ccccc12 | · | · | · | – | · | ·
Cn1/c(=N/NC(=O)c2cccc(OC(F)F)c2)sc2ccccc21 | – | 14.1µM | – | – | 10µM | –
COCCn1cc(C(=S)N2CCCCC2)c2ccccc21 | – | ? | – | – | 15.8µM | –
CC(C)(C)N=C1NN=C(c2cc3ccccc3o2)CS1 | – | ? | – | – | 6.3µM | ?
SMILES | Mito fusion act | Gal4-VP16 FLuc | uPA surface inh | Integrin act MD | RORgamma inh | BCR signal inh
CCOC(=O)/C(=C\c1ccccc1)C(=O)c1cc(C(C)=O)c(Nc2ccccc2)s1 | – | ? | ? | – | 7.08µM | –
NC1=NC(=Nc2cccc(S(N)(=O)=O)c2)c2ccccc21 | – | – | – | – | – | –
O=C(N/N=C/c1cn(-c2ccccc2)nc1-c1cccnc1)c1ccccc1 | – | – | – | – | 5.6µM | ?
C[N+]1(C)CCC(=C(c2ccccc2)c2ccccc2)CC1 | – | – | – | · | –[2.98 µM] | –
CC(=O)Nc1ccc(NC(=O)N(c2ccccc2)c2ccccc2)cc1 | – | – | – | – | – | –
Cc1cccc(NC(=O)CSc2nnc(Cc3ccccc3)o2)c1 | – | – | – | – | – | –
CSc1cccc(NC(=S)N2CCC(N(C)C3CCCCC3)CC2)c1 | – | – | – | – | – | –
N#C/C(=C\c1ccc(O)c(O)c1)C(=O)NCCCCc1ccccc1 | · | 32µM | · | · | ? | ·
O=C1CNC(=S)N1c1nc(-c2ccccc2)cs1 | – | ? | – | – | 3.2µM | –
CCNc1nc2c(c(=O)n(C)c(=O)n2C)n1Cc1ccc(Cl)cc1 | – | 4.5µM | ? | – | ? | ?
S=C(c1cn(CCOc2ccccc2)c2ccccc12)N1CCCC1 | – | –[0.365 µM] | – | – | 7.08µM | ?
COC(=O)CCC[N+](C)(C)C | · | – | · | · | – | ·
CC(C)(C)C(=O)N1CCC[C@H]1C(O)(c1ccccc1)c1ccccc1 | 35µM | 22µM | – | – | ? | ?
Cc1cccc(S(=O)(=O)Nc2ccc(-c3nc4ccc(C)cc4s3)cc2)c1 | – | – | – | – | 5.6µM | –
O=C(CN1C(=O)c2ccccc2S1(=O)=O)c1ccc2c(c1)OCCCO2 | – | 0.71µM | – | – | 0.28µM | ?
CN(C(=O)c1cccc(NC(=O)Cc2ccc(NC(=O)C3CCCN(C(=O)C4CCCC4)C3)cc2)c1)C1CC1 (stereo unspecified) | · | · | – | – | · | ·
CSc1nnc2c3c4c(sc3nc(-n3nc(C)cc3C)n12)COC(C)(C)C4 | – | – | – | – | – | –
Cc1ccc(C(=O)NCC(c2ccco2)S(=O)(=O)c2ccc(Cl)cc2)cc1C (stereo unspecified) | · | · | · | · | · | –
CC(Cc1ccccc1)NC(=S)CN1CCCC1=S (stereo unspecified) | – | ? | – | – | 8.9µM | –
O=C(c1ccc(Cn2c(=S)[nH]c3cc4c(cc3c2=O)OCO4)cc1)N1CCN(c2ccccc2)CC1 | – | 6.31µM | – | – | 3.16µM | –
CCOC(=O)c1cnc(-n2cc(C)cn2)nc1NCc1ccc2c(c1)OCO2 | – | ? | · | – | 13µM | –
O=C(c1cc(F)c(F)cc1Cl)N1CCCc2ccccc21 | – | – | – | – | – | –
O=C(N/N=C/c1c[nH]c2ccccc12)c1cc(-c2ccc(-c3ccccc3)cc2)n[nH]1 | – | ? | · | – | 5.62µM | –
Cc1cc(C)n(-c2nc3ccccc3c(=O)n2OCC(=O)Nc2c(C)cccc2C)n1 | – | ? | – | – | 11µM | ?
O=C(CCN1C(=O)/C(=C/c2ccccc2)SC1=S)NC1CCS(=O)(=O)C1 (stereo unspecified) | – | ? | – | ? | – | ?
COc1cc(C(=O)NC(c2ccccc2Cl)c2cc(Cl)c3cccnc3c2O)cc(OC)c1OC (stereo unspecified) | · | · | · | · | · | –
